PubChem BioAssay (NCATS)
Results filed as inconclusive are left out. Activity calls are given as the source filed them. Unless noted, calls follow the shape of the dose curve; as a rule, active = well fitted curve in the direction sought with a large enough effect; inconclusive = small, poorly fitted or top-dose-only effect, or another doubt; inactive = no such curve, though single readings can be large; an effect the other way counts as inactive or inconclusive.

Tests used:
[1] = target: Lysosomal acid glucosylceramidase (Homo sapiens) (UniProt P04062); assay: Glucocerebrosidase-p2 (AID 348; in the data active = potency below about 10 µM; also: potency is read from the fitted curve at half-maximal effect); conditions: purified GBA, blue fluorogenic substrate, 40 min
Outline: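 Compounds titrated from 0.6 nM upwards against 0.2 nM enzyme in pH 5.9 citric acid/KH2PO4, taurocholate, tween-20; blue fluorogenic substrate 80 uM, 40 min room temperature, stopped and read Ex 365/Em 440 for AC50.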

[2] = AP1 Signaling Pathway (AID 357; active = well fitted curve in either direction with a large enough effect, not every such curve was filed as active;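 also: ME-180 reporter cells stimulated with EGF at its EC50 level; % is scaled to controls: 0 for no effect and ±100 for the full control effect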); conditions: ME-180 AP-1-bla reporter, EGF-induced, beta-lactamase ratio, 5 h; at 7.69 µM (top of the series) unless noted
Outline: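 Read-out was the 460nm/530nm emission ratio (excitation 405nm) after CCF4 loading for 2.5 hours at room temperature. Cells carried an AP-1-driven beta-lactamase reporter, were stimulated with EC50 EGF plus compound for 5 hours, and AC50 values came from titrations.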

[3] = target: Cytochrome P450 1A2 (Homo sapiens) (UniProt P05177); assay: p450-cyp1a2 (AID 410; calls by dose curve; also: potency is read from the fitted curve at half-maximal effect); conditions: recombinant CYP1A2, luciferin-ME demethylation, luminescence; series mostly up to 57 µM
Cytochrome P450 1A2 (Homo sapiens), sequence (P05177 whole entry, looked up): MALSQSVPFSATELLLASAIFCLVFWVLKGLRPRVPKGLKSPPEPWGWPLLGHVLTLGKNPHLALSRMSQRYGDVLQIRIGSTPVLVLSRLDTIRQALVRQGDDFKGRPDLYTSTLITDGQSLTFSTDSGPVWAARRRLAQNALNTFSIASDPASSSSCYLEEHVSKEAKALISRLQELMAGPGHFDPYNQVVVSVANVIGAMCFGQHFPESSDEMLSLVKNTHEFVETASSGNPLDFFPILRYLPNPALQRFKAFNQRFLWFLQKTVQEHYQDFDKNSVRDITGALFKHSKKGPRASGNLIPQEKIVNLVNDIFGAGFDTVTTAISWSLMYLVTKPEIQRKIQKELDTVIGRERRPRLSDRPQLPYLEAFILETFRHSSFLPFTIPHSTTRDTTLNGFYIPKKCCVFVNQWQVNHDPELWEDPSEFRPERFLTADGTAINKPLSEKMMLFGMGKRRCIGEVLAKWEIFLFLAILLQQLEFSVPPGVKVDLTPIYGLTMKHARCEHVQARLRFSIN
Outline: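 Human CYP1A2 (20nM) demethylated Luciferin-ME at its Km (100uM) in 100mM KPO4. After 10 min compound preincubation, NADPH regeneration ran the reaction 60 min at room temperature. Luciferin was read by luminescence, normalized to 57 uM furafylline.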

[4] = NFAT Signaling Pathway (AID 444; active = well fitted curve in either direction with a large enough effect, not every such curve was filed as active;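 also: carbachol stimulus at about its EC50 of 1 µM final; % is scaled to controls: 0 for no effect and ±100 for the full control effect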); conditions: Jurkat NFAT-bla M1, carbachol, beta-lactamase ratio, 5 h; at 7.69 µM (top of the series) unless noted
Outline: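 Jurkat cells with NFAT-driven β-lactamase reporter and co-expressed M1 receptor, stimulated with carbachol (final 1 uM, ~EC50), compound titration, 5 h at 37 °C. CCF4 loaded 1 h at RT; 460/530 nm ratio gave %activity and AC50.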

[5] = Stat Signaling Pathway (AID 446; active = well fitted curve in either direction with a large enough effect, not every such curve was filed as active;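 also: ME-180 cervical cancer cells given 40 pM IL-6 alongside compound; SIE-controlled beta-lactamase reporter measured as 460/530 nm FRET emission ratio; % is scaled to controls: 0 for no effect and ±100 for the full control effect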); conditions: ME-180 SIE beta-lactamase reporter, IL-6 stimulated, 5 h; series mostly up to 7.69 µM
Outline: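 ME-180 cells carrying a SIE-driven beta-lactamase reporter are stimulated with 40 pM IL-6 for 5 h at 37C in the presence of compound. The 460/530 nm FRET substrate ratio is read after 2.5 h at RT. Data are normalised to 300 pM IL-6 and to 125 nM JAK inhibitor controls.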

[6] = target: Glucocorticoid receptor (Homo sapiens) (UniProt P04150); assay: GR-GFP Redistribution (AID 450;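 active = compounds whose dose series gives a full or clear partial fitted curve of increased nuclear translocation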; also: potency is read from the fitted curve at half-maximal effect); conditions: U2OS GR-GFP nuclear translocation, laser cytometry, 2 h
Glucocorticoid receptor (Homo sapiens), sequence (P04150 whole entry, looked up, the tested form may be a part): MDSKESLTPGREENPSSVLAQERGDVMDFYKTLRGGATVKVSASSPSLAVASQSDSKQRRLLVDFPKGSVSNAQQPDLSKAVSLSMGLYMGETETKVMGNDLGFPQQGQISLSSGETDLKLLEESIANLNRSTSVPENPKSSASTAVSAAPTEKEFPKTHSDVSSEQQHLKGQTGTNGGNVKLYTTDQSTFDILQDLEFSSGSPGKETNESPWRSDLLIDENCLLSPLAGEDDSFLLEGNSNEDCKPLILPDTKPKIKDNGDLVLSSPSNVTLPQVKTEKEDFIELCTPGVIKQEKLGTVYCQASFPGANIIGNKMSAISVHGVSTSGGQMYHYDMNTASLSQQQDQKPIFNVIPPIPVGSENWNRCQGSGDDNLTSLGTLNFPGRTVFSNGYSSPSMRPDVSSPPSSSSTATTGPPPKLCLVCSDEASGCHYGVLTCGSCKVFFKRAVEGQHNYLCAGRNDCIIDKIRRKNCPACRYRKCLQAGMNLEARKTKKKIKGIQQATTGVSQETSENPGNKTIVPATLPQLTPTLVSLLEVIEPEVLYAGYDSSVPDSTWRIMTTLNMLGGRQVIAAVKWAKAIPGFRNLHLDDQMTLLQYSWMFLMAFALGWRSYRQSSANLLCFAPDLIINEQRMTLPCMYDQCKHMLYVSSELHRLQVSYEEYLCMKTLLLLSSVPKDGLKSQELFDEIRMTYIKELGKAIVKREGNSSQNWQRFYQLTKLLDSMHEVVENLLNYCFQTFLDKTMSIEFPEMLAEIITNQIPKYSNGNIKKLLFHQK

[7] = target: Glucocorticoid receptor (Homo sapiens) (UniProt P04150); assay: GR-EFC Redistribution (AID 451; calls by dose curve; also: potency is read from the fitted curve at half-maximal effect); conditions: CHO-K1 GR-EFC translocation, beta-gal luminescence, 2 h
Outline: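 CHO-K1 cells expressing nuclear EA and GR-ED fragments of b-gal; compounds titrated up to 46 uM final, 2 h at 37 C. GR nuclear translocation read as complemented b-gal luminescence after 1 h RT detection.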

[8] = target: Mitogen-activated protein kinase 10 (Mus musculus) (UniProt Q61831); assay: JNK3 AlphaScreen Assay (AID 530; active = well fitted curve in either direction with a large enough effect, not every such curve was filed as active;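 also: kinase came from lysate of stimulated human HepG2 cells; signal reports phosphorylation of biotinylated GST-cJun 1-79 at Ser73 with 10 µM ATP; % is scaled to controls: 0 for no effect and ±100 for the full control effect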); conditions: JNK3 lysate, c-Jun phosphorylation; series mostly up to 57.1 µM
Outline: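 qHTS format: compounds tested as titrations against IL-1beta/TNF-alpha-activated HepG2 lysate JNK3 with biotin-GST-cJun substrate and 10 uM ATP at room temperature. Loss of anti-phospho-cJun AlphaScreen signal indicates inhibition.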

[9] = target: 3',5'-cyclic-AMP phosphodiesterase 4B (Homo sapiens) (UniProt Q07343); assay: qHTS Assay for Inhibitors of PDE-IV (AID 607; active = well fitted activation curve with a large enough effect in the main read-out, with a control signal flat, not every such curve was filed as active; also: % of control where 0% means no effect); conditions: HEK293 ACTOne CNG channel cells, membrane potential fluorescence; series mostly up to 22.9 µM
Outline: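 HEK293 ACTOne cells with CNG channel (1000/well), endogenous PDE4; membrane potential dye, compounds up to 22.9 uM final. Fluorescence Ex 535/Em 590; RO 20-1724 (100 uM final) as reference.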

[10] = target: Cytochrome P450 3A4 (Homo sapiens) (UniProt P08684); assay: qHTS Assay for Activators of Cytochrome P450 3A4 (AID 885); conditions: recombinant CYP3A4, Luciferin-PPXE luminescence, 60 min; series mostly up to 57.1 µM; also: nearly all actives have a fitted effect of over 65% in size
Cytochrome P450 3A4 (Homo sapiens), sequence (P08684 whole entry, looked up): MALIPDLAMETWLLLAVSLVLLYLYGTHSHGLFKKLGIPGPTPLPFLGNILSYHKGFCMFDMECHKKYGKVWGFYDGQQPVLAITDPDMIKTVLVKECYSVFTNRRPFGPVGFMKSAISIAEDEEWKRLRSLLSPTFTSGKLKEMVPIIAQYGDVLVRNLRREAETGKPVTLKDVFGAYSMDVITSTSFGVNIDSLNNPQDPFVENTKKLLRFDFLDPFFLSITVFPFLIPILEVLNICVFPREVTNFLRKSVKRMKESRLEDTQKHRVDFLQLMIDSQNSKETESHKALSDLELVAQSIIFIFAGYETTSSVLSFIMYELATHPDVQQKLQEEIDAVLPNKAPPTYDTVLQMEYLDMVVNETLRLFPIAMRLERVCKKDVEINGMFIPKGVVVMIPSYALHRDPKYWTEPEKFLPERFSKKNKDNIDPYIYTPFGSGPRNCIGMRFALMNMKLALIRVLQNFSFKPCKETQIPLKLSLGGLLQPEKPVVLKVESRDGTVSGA
Outline: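 Human CYP3A4 (20 nM) with Luciferin-PPXE at 25 uM (its KM) in 200 mM KPO4; 10 min compound preincubation, then NADPH regeneration and 60 min reaction at RT. Luciferin read by luminescence; normalized to 57 uM ketoconazole full inhibition.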

[11] = target: Cytochrome P450 2C19 (Homo sapiens) (UniProt P33261); assay: qHTS Assay for Inhibitors and Substrates of Cytochrome P450 2C19 (AID 899); conditions: recombinant CYP2C19, luciferin-H EGE luminescence; series mostly up to 57.1 µM; also: potency is read from the fitted curve at half-maximal effect; nearly all actives have a fitted effect of over 60% in size
Cytochrome P450 2C19 (Homo sapiens), sequence (P33261 whole entry, looked up): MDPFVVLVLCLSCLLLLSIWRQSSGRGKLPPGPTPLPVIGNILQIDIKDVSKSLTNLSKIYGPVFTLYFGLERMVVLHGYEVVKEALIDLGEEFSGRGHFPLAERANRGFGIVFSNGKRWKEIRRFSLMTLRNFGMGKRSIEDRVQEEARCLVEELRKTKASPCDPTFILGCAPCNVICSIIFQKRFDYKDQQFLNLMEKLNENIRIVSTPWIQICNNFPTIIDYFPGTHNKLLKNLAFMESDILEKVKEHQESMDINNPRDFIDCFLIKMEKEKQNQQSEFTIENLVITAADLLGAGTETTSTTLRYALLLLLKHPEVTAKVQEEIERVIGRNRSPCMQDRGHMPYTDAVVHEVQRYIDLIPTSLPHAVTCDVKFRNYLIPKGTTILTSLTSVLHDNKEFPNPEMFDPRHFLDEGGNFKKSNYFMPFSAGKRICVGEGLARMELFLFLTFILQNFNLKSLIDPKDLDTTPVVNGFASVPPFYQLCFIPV
Outline: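 5 nM human CYP2C19 with 10uM Luciferin-H EGE (at KM) in 50mM KPO4, compound preincubated 10 min at 37C, then NADPH regeneration for 60 min at 37C. Luciferin read by luminescence after detection reagent; normalized to 57uM ketoconazole as full inhibition.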

[12] = target: Dual specificity protein kinase CLK4 (Homo sapiens) (UniProt Q9HAZ1); assay: qHTS Assay for Inhibitors of CDC-like Kinase 4 (Kinase-Glo Assay) (AID 1770); conditions: recombinant Clk4, Kinase-Glo ATP depletion luminescence; series mostly up to 66.7 µM; also: nearly all actives have a fitted effect of over 65% in size; also: potency is read from the fitted curve at half-maximal effect
Dual specificity protein kinase CLK4 (Homo sapiens), sequence (Q9HAZ1 whole entry, looked up): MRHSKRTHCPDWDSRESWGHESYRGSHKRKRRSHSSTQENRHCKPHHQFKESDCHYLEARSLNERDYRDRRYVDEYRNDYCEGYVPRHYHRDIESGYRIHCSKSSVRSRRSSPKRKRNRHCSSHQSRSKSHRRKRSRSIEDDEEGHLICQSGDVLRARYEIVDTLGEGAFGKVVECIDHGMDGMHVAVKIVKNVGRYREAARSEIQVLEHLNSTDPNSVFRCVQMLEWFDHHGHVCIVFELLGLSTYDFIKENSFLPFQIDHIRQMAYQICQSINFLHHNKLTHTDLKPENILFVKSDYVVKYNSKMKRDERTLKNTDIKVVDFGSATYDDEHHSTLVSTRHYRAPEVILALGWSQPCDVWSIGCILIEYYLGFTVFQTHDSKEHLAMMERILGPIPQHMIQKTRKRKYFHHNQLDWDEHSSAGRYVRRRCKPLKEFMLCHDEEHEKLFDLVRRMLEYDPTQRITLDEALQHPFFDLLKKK
Outline: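 Luminescent ATP-depletion read-out (Kinase-Glo) after 4.5 h room-temperature reaction of Clk4 (25 nM final) with RS peptide (100 uM) and ATP (1 uM), pH 7.5 Tris buffer with MgCl2 and DTT.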

[13] = target: Dual specificity protein kinase CLK4 (Homo sapiens) (UniProt Q9HAZ1); assay: qHTS Assay for Inhibitors of CDC-like Kinase 4 (ADP-Glo Assay) (AID 1771); conditions: recombinant CLK4, ADP-Glo luminescence; series mostly up to 80 µM; also: nearly all actives have a fitted effect of over 70% in size; also: potency is read from the fitted curve at half-maximal effect
Outline: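 Clk4 (25 nM) was incubated 1 hr at room temperature with 100 uM RS repeat peptide and 1 uM ATP in buffer with 2 mM MgCl2, 0.5 mM EGTA, 2.5 mM DTT. ADP formed was quantified by ADP-Glo luminescence.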

[14] = target: Dual specificity protein kinase CLK4 (Homo sapiens) (UniProt Q9HAZ1); assay: qHTS Assay for Inhibitors of CDC-like Kinase 4 (ADP-FP Assay) (AID 1795); conditions: Transcreener ADP fluorescence polarization; series mostly up to 50 µM; also: nearly all actives have a fitted effect of over 60% in size; also: potency is read from the fitted curve at half-maximal effect
Outline: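 Kinase activity was measured as ADP production using Transcreener orange tracer (4 nM) and ADP antibody (1 ug/mL) fluorescence polarization, with ADP calculated from a calibration curve. The 1 h reaction contained 6.25 nM Clk4, 1 uM ATP and 100 uM RS peptide at pH 7.5 with Mg2+.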

[15] = target: Ubiquitin carboxyl-terminal hydrolase 1 (Homo sapiens) (UniProt O94782); assay: Inhibitors of USP1/UAF1: Pilot qHTS (AID 504865); conditions: purified USP1/UAF1, Ub-rhodamine cleavage fluorescence; series mostly up to 54.9 µM;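 also: rhodamine fluorescence freed from ubiquitin-rhodamine substrate followed over time; top concentration of the series differs between compounds; % is scaled to controls: 0 for no effect and ±100 for the full control effect; nearly all actives have a fitted effect of over 35% in size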
Outline: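 Deubiquitinase activity followed as kinetic rhodamine fluorescence release from 150 nM Ub-Rho. 1 nM USP1/UAF1 with compound, after 15 min room-temperature preincubation, in HEPES pH 7.8 buffer containing TCEP, EDTA, BSA and Tween-20.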

[16] = target: Rap guanine nucleotide exchange factor 3 (Homo sapiens) (UniProt O95398); assay: Confirmatory qHTS for antagonist of cAMP-regulated guanine nucleotide exchange factor 3 (EPAC1) (AID 1645880); conditions: EPAC1 Rap1B-BODIPY-GDP exchange, fluorescence; activity, negative = inhibition: at 115 µM (top of the series);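 also: plate controls were DMSO only for no effect and full effect of the ATA control for full effect; nearly all actives have a fitted effect of over 55% in size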
Rap guanine nucleotide exchange factor 3 (Homo sapiens), sequence (O95398 whole entry, looked up): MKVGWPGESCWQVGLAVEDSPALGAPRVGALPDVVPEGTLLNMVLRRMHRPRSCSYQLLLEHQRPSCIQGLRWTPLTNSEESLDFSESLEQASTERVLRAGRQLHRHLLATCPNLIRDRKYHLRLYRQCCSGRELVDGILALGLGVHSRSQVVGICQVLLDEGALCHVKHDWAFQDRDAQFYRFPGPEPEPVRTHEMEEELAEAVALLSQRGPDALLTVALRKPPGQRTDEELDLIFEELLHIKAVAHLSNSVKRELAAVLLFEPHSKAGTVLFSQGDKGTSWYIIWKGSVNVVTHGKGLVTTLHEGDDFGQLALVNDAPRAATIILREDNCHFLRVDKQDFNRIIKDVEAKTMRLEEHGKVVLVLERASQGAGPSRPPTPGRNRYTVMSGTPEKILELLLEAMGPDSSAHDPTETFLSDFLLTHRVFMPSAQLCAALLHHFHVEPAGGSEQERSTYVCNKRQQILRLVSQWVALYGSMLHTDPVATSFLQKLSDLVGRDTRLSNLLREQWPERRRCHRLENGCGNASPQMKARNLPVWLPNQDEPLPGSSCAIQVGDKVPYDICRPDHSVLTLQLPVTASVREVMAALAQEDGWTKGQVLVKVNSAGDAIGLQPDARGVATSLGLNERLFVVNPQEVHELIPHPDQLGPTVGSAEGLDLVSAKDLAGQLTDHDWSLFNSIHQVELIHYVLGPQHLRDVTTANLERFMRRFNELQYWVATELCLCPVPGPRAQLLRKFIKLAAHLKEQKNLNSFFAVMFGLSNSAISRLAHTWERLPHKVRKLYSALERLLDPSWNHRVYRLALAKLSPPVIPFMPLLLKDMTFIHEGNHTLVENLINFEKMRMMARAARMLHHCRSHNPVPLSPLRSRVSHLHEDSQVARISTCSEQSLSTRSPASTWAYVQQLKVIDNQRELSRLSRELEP
Outline: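 Nucleotide exchange uses 100 nM EPAC1, 250 nM RAP1B-BODIPY-GDP and 50 uM GDP, with compounds in a concentration-titration series. After 5 min at room temperature, fluorescence (480 nm ex/540 nm em) is read every 5 min for 30 min. Data are normalized to control ATA and DMSO.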

[17] = target: Rap guanine nucleotide exchange factor 3 (Homo sapiens) (UniProt O95398); assay: Confirmatory qHTS for agonist of cAMP-regulated guanine nucleotide exchange factor 3 (EPAC1) (AID 1645881); conditions: EPAC1 Rap1B BODIPY-GDP exchange fluorescence; series mostly up to 154 µM; also: nearly all actives have a fitted effect of over 75% in size; also: potency is read from the fitted curve at half-maximal effect;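 as to activation: EPAC1 catalysed release of BODIPY-GDP from Rap1B seen as fluorescence loss; 100% = effect of cAMP agonist control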
[18] = target: Rap guanine nucleotide exchange factor 4 (Homo sapiens) (UniProt Q8WZA2); assay: Confirmatory qHTS for agonist of cAMP-regulated guanine nucleotide exchange factor 4 (EPAC2) (AID 1645884); conditions: EPAC2 GEF activity, Rap1B-BODIPY-GDP fluorescence; series mostly up to 154 µM;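 also: nucleotide exchange releases bodipy-GDP from Rap1 and this lowers its fluorescence; nearly all actives have a fitted effect of over 65% in size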; also: potency is read from the fitted curve at half-maximal effect
Rap guanine nucleotide exchange factor 4 (Homo sapiens), sequence (Q8WZA2 whole entry, looked up): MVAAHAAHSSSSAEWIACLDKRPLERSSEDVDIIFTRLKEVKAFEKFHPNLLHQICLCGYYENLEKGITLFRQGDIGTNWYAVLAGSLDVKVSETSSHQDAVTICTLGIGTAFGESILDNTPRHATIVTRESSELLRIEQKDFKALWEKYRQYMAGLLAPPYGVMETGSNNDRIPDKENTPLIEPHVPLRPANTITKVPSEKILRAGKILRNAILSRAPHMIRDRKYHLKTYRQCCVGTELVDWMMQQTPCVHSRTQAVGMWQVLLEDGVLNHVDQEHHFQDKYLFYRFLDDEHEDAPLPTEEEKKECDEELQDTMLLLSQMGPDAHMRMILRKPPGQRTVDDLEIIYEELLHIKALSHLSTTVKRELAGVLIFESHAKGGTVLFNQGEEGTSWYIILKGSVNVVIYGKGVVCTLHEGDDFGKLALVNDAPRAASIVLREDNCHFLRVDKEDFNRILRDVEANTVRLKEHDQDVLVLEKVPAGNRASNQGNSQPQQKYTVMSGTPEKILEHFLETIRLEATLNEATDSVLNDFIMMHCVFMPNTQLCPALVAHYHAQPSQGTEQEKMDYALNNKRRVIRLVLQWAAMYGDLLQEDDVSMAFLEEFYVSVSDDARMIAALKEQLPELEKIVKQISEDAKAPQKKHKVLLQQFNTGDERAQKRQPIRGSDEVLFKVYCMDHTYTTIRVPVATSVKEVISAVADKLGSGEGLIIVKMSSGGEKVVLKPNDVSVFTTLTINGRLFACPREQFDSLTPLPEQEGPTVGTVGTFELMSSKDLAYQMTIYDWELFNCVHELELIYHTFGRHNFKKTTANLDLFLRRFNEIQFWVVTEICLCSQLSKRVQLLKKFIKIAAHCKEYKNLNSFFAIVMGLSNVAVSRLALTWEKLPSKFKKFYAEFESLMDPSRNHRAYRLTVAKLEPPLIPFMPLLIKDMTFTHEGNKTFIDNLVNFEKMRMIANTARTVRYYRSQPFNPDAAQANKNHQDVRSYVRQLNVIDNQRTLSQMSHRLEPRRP

[19] = target: Rap guanine nucleotide exchange factor 4 (Homo sapiens) (UniProt Q8WZA2); assay: Confirmatory qHTS for antagonist of cAMP-regulated guanine nucleotide exchange factor 4 (EPAC2) (AID 1645885); conditions: EPAC2 Rap1B-BODIPY-GDP exchange fluorescence, biochemical; series mostly up to 12.7 µM; also: nearly all actives have a fitted effect of over 25% in size; also: potency is read from the fitted curve at half-maximal effect
[20] = target: Tumor susceptibility gene 101 protein (Homo sapiens) (UniProt Q99816); assay: qHTS Assay for Iinhibitors of HIV-1 Budding by Blocking the Interaction of PTAP/TSG101: Hit Validation (AID 651600); conditions: PTAP peptide/TSG101 UEV interaction, biochemical assay; series mostly up to 57.5 µM; also: nearly all actives have a fitted effect of over 70% in size; also: potency is read from the fitted curve at half-maximal effect
Outline: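 FITC-PTAP peptide (50 nM final) binding to Tsg101 binding domain (10 uM final) was measured by polarization after 20 min at r.t. with compounds, in 10 mM HEPES pH 7.5 buffer with 0.15 M NaCl and 0.01% Tween 20.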

[21] = target: Cytochrome P450 3A4 (Homo sapiens) (UniProt P08684); assay: qHTS Assay for Inhibitors and Substrates of Cytochrome P450 3A4 (AID 884); conditions: recombinant CYP3A4, Luciferin-PPXE luminescence; series mostly up to 57.1 µM; also: potency is read from the fitted curve at half-maximal effect; nearly all actives have a fitted effect of over 50% in size
Outline: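 20 nM human CYP3A4 with 25 uM Luciferin-PPXE (at KM) in 200 mM KPO4, preincubated 10 min with compound; NADPH regeneration started a 60 min RT reaction. Luciferin detected by luminescence, normalized to 57 uM ketoconazole as full inhibition.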

[22] = target: Cytochrome P450 2D6 (Homo sapiens) (UniProt P10635); assay: qHTS Assay for Inhibitors and Substrates of Cytochrome P450 2D6 (AID 891); conditions: recombinant CYP2D6, luciferin-ME EGE luminescence; series mostly up to 57.1 µM; also: potency is read from the fitted curve at half-maximal effect; nearly all actives have a fitted effect of over 60% in size
Outline: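 Human CYP2D6 (5 nM) with 30 uM Luciferin-ME EGE (at Km) in 100 mM KPO4, compound preincubated 10 min, then NADPH regeneration system for 60 min at room temperature. Luciferin read by luminescence; normalized to 1.43 uM quinidine.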

[23] = target: Rap guanine nucleotide exchange factor 3 (Homo sapiens) (UniProt O95398); assay: Counterscreen qHTS for agonist of cAMP-regulated guanine nucleotide exchange factor 3 (EPAC1) (AID 1645889); conditions: EPAC1 Rap1B-BODIPY-GDP exchange, fluorescence; series mostly up to 154 µM; also: % of control where 0% means no effect; nearly all actives have a fitted effect of over 40% in size
Outline: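 Rap1B–BODIPY-GDP (250 nM) with 50 uM GDP; compounds pin-transferred to 9.74 nM–152 uM final (activator) or from 7.32 nM upwards (inhibitor). Fluorescence Ex/Em 480/540 nm read at 5 and 30 min, then after adding cAMP or buffer, at room temperature.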

COc1cccc(Cn2c(=O)c(CCc3ccccc3)nc3cnc(N4CCN(C)CC4)nc32)c1
active: Potency [3] 15.8 µM | Potency [11] 7.94 µM
inactive: Potency [1] > 11.4 µM | activity change, negative = inhibition [2] -3.73% | activity change, negative = inhibition [4] 8.33% | outcome [5] | Potency [6] > 9.22 µM | Potency [7] > 46 µM | Potency [8] | Potency [9] | outcome [10] | Potency [12] | Potency [13] | Potency [14] | Potency [15] | Potency [16] | Potency [17] | Potency [18] | Potency [19]

O=C1c2cccc3c(O)ccc(c23)C(=O)N1Cc1ccccc1
inactive: Potency [16]
active: Potency [20] 2.59 µM | Potency [17] 89.1 µM | Potency [18] 100 µM | Potency [19] 75.7 µM

COc1cccc(-c2cncnc2NCc2ccccc2OC)c1
active: Potency [3] 3.98 µM | Potency [21] 0.501 µM | Potency [22] 7.94 µM | Potency [11] 2 µM | Potency [12] 14.1 µM | Potency [13] 15.8 µM | Potency [14] 14.1 µM | Potency [19] 44.1 µM
inactive: activity change, negative = inhibition [2] -3.02% | activity change, negative = inhibition [4] 6.93% | outcome [5] | Potency [6] > 46 µM | Potency [7] > 46 µM | outcome [10] | Potency [15] | Potency [16] | Potency [17] | Potency [18]

O=c1cnc2cnc(Oc3ccccc3)nc2n1Cc1cccs1
active: Potency [3] 7.94 µM | Potency [11] 1.26 µM | Potency [19] 15.6 µM
inactive: Potency [1] > 11.4 µM | activity change, negative = inhibition [4] -1.41% | outcome [5] | Potency [6] > 9.22 µM | Potency [7] > 46 µM | outcome [10] | Potency [16] | Potency [17] | Potency [18]

CCOC(=O)c1cnc2ccc(OC)cc2c1Nc1ccc(N2CCN(C)CC2)cc1
inactive: Potency [20] | Potency [16] | Potency [17] | activation [18] 12.5% [at 17.1 µM, percent relative to cAMP agonist control] | Potency [19] | activation [23] 12.2% [at 30.8 µM]
